Data published in PubChem BioAssay AID504803 (The Scripps Research Institute Molecular Screening Center, 2011).
About 1,700 (0.5%) of roughly 340,000 compounds were called active. The full list was thinned out, with actives kept by preference. Values without a mark were called inactive. No stated cut-off is given here; in the data, active means inhibition above about 36%; inactive means the rest.

What follows are compounds tested against Serine protease HTRA1 (Homo sapiens) (UniProt Q92743) (assay: inhibition of human HTRA1 peptidase – biochemical, fluorescence polarization, HTS, primary screen (AID 504803;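 further: 0% = enzyme with DMSO and 100% = wells lacking enzyme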)). Settings: recombinant HTRA1, FP-rhodamine activity-based probe, at 5.96 µM, active compounds read high.
Sequence of Serine protease HTRA1 (Homo sapiens) (Q92743 whole entry, looked up): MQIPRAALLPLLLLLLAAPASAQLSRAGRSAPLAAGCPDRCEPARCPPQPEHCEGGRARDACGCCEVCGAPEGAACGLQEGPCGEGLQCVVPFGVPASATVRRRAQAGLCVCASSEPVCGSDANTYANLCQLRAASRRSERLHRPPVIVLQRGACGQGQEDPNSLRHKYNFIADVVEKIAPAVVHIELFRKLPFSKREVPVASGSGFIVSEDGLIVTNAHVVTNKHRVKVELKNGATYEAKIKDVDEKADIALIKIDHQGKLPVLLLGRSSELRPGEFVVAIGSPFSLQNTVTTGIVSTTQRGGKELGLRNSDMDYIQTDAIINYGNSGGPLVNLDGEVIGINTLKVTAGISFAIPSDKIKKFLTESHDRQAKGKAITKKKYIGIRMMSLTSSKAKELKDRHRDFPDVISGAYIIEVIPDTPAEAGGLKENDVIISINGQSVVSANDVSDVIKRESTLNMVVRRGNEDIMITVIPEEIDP

Row | Structure (SMILES) | inhibition
1 | O=C1c2ccccc2C(=O)c2c1cccc2N1CCN(CCO)CC1 | 9.89%
2 | O=C(Nc1ccc(OC(F)(F)F)cc1)c1ccc2c(c1)no[n+]2[O-] | 42.3% (active)
3 | O=C(CCCN1C(=O)C(c2ccccc2)Oc2cccnc21)Nc1ccccc1Br (stereo not given) | -5.83%
4 | Cc1ccc(C=O)c([B-](F)(F)F)c1 | 4.92%
5 | O=C(N/N=C\c1cccnc1)c1cc(-c2ccccc2)nc2c(Cl)cccc12 | -44%
6 | O=C1[C@H]2[C@@H](c3ccc(C(F)(F)F)cc3)N[C@]3(CCCN(Cc4ccc(Br)cc4)C3=O)[C@H]2C(=O)N1Cc1ccccc1 | -35.1%
7 | C[C@@H]1CN([C@H](C)CO)C(=O)CCCn2nncc2CO[C@@H]1CN(C)C(=O)OCc1ccccc1 | -3.03%
8 | COCCn1c(SCC(=O)Nc2ccc(F)cc2F)nc2c(c1=O)SCC2 | -1.19%
9 | CC(=N\NC(=O)c1cc(Br)ccc1O)/C(=N/O)C(=O)Nc1ccccc1 | 46.1% (active)
10 | Cc1ccc(NC(=O)COc2ccc(/C=N\NC(=O)c3cccnc3)cc2)cc1C | -7.41%
11 | CCCc1ccc(S(=O)(=O)N2CCN(C(=O)c3cc(C)on3)CC2)cc1 | -2.05%
12 | O=C(COC(=O)/C=C/c1cccc(Cl)c1)NCCc1ccccc1 | 4.91%
13 | CCOc1cc(/C=N/NC(=O)c2ccncc2)cc(Br)c1O | 3.19%
14 | CN1c2ccc(C=O)c3c(C=O)ccc(c23)N(C)C1(C)C | 53.2% (active)
15 | NC(=S)NN=Cc1ccc(OC(=O)COc2cc(Cl)c(Cl)cc2Cl)cn1 | -2.79%
16 | O=C(Nc1sc2c(c1-c1nc3ccccc3[nH]1)CCCC2)C1CC1 | 3.75%
17 | COc1ccc(S(=O)(=O)N(C)C[C@H]2OCc3cnnn3CCCC(=O)N([C@H](C)CO)C[C@H]2C)cc1 | 0.5%
18 | O=[N+]([O-])c1ccc(C(S(=O)(=O)Cc2ccccc2)S(=O)(=O)Cc2ccccc2)cc1 | -1.31%
19 | O=C(Nc1nnc(SCc2ccccc2Cl)s1)c1cccc([N+](=O)[O-])c1 | -3.08%
20 | O=C(N/N=C/c1cccnc1)c1cc2ccccc2cc1O | 41% (active)

Row | Structure (SMILES) | inhibition
21 | CCc1nc2c(=O)[nH]cnc2o1 | 5.91%
22 | C[C@H]1CN([C@@H](C)CO)S(=O)(=O)c2ccc(Br)cc2O[C@H]1CN(C)C(=O)c1cnccn1 | 10.3%
23 | CC(C)C1N=C2c3ccccc3N=C(SCC(=O)c3ccc(O)c(O)c3)N2C1=O (stereo not given) | 59.3% (active)
24 | COc1ncnc2c1ncn2CCCNCCN1CCOCC1 | 0.71%
25 | O=C1NC(Cc2ccccc2)c2nc3ccc(Br)cc3c(=O)n2-c2cc3ccccc3cc21 (stereo not given) | -54.3%
26 | COc1ccccc1-c1nc(C(F)(F)F)c(OC)o1 | -5.12%
27 | Cc1[nH]c2ccccc2c1C(=O)C(=O)NCc1nnnn1-c1cccc(F)c1 | 7.28%
28 | Clc1ccc(C2=CSC3=Nc4cccc5cccc(c45)N23)cc1 | 44.2% (active)
29 | c1ccc2[nH]c(-c3nc4ccccc4[nH]3)nc2c1 | 80.8% (active)
30 | CSc1ncnc2c1ncn2CCCNCc1ccco1 | 8.47%
31 | CN(c1ccccc1)S(=O)(=O)c1ccc(C(=O)NCc2cccnc2)cc1 | 2.31%
32 | CCc1cccc(CC)c1N1C(=O)CC(Sc2ccccc2N)C1=O (stereo not given) | 2.44%
33 | O=C(N/N=C/c1ccc(O)c(O)c1)C1c2ccccc2Oc2ccccc21 | 68.8% (active)
34 | CC(=O)N/N=C(\C)c1ccc(Br)cc1Br | 2.26%
35 | CCN(CC)C(=O)C1=C(C)N(Cc2ccc(C(C)(C)C)cc2)C(=O)C(CC(=O)NCc2cccc3ccccc23)C1 (stereo not given) | -39.3%
36 | Cc1nc2ccccc2nc1CC(O)(c1ccccc1)c1ccccc1 | -14.1%
37 | COc1cc(NC(=O)C2=C(C)OCCS2)c(Cl)cc1C(=O)NCCCN1CCCC(C)C1 (stereo not given) | -6.48%
38 | O=c1[nH]c(/C=C/c2cccc(Br)c2)nc2ccccc12 | -1.32%
39 | CC(C)c1ccc(C=NNc2ccc([N+](=O)[O-])cn2)cc1 | -18.3%
40 | C[C@H]1CN([C@@H](C)CO)C(=O)CCCn2nncc2CO[C@@H]1CN(C)Cc1ccc(Oc2ccccc2)cc1 | -3.08%

Row | Structure (SMILES) | inhibition
41 | CC(C)CCC(=O)Nc1cc(S(=O)(=O)N2CCOCC2)ccc1N1CCCC1 | -0.61%
42 | C[C@H]1CN([C@@H](C)CO)S(=O)(=O)c2ccc(-c3cccc(F)c3)cc2O[C@@H]1CN(C)C | 0.65%
43 | COc1ccc(-c2ccc(CN3C(CC(C)C)C(=O)N(Cc4cn(CC5CCCCC5)nn4)CCS3(=O)=O)cc2)cc1 (stereo not given) | -45.1%
44 | COc1ccc(CN2C(=O)C(CC(=O)NC3CCCCC3)CC(C(=O)N3CCOCC3)=C2C)cc1 (stereo not given) | 9.07%
45 | O=[N+]([O-])c1cc(Cl)cc(/C=N/NC(=S)Nc2cc(S(=O)(=O)N3CCOCC3)ccc2Cl)c1O | 45.7% (active)
46 | Nc1cc(C(=O)N2CCN(c3ccccc3Cl)CC2)ccc1N1CC2CC(C1)c1cccc(=O)n1C2 (stereo not given) | 2.36%
47 | CCCCCNC(=O)C1c2ccccc2Oc2ccccc21 | 0.55%
48 | CCOC(=O)C1CCN(C(=O)c2ccc3c(=O)n4nc(Nc5ccccc5CC)sc4nc3c2)CC1 | -34.2%
49 | CCOC(=O)c1c(NC(=O)COC(=O)c2ccc(S(=O)(=O)C(F)F)cc2)sc(C(=O)N(C)C)c1C | -16.1%
50 | CC(OC(=O)c1cccnc1Cl)C(=O)NC1CCCCC1 (stereo not given) | 2.76%
51 | Cc1cc([N+](=O)[O-])ccc1NS(=O)(=O)c1ccccc1 | -0.9%
52 | O=C(O)C1=C(C(=O)O)C2CCC1C2 | 9.01%
53 | Cc1ccc(CCNC(=O)CN2C(=O)CSc3ccc(S(=O)(=O)N4CCOCC4)cc32)cc1 | -3.89%
54 | C[C@@H]1CN([C@H](C)CO)C(=O)CCCn2cc(nn2)CO[C@H]1CN(C)S(=O)(=O)c1ccc(Oc2ccccc2)nc1 | 5.67%
55 | CCN(CC)C(=O)C1=C(C)N(Cc2ccc(F)cc2)C(=O)C(CC(=O)NC2CCCC2)C1 (stereo not given) | 1.89%
56 | COc1ccc(C(=O)Nc2cccc(/C=C(/CCC(=O)O)c3nc4ccccc4s3)c2)cc1 | -96.2%
57 | CC(C)n1cnc2c(NCc3ccccc3)cc(OCC3CCN(C)CC3)cc21 | 40.1% (active)
58 | O=C(NCCN1CCOCC1)c1ccc2c(c1)N(Cc1cccc(Cl)c1)C(=O)c1ccccc1S2(=O)=O | -8.45%
59 | COC(=O)c1ccccc1N=NNc1ccc([N+](=O)[O-])cc1 | 3.36%
60 | CC(=O)Oc1cccc(N2C(=O)CC(Nc3ccc(N4CCOCC4)cc3)C2=O)c1 (stereo not given) | 51.5% (active)
